Test results from PubChem BioAssay.
A number with no mark means an inactive call. The rule behind the calls is not given here.

assay: inhibitors of Cryptococcus chitosan production, flow cytometry, Cibacron Brilliant Red staining (AID 1347148); conditions: Cryptococcus neoformans chitosan, stronger effect = lower value; at 10 µM unless noted;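 note: compound exposure lasted three days at 37 degrees C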

| Structure (SMILES) | fold fluorescence |
| --- | --- |
| C#CCN(C)[C@@H](C)Cc1ccccc1 | 5.04 [at 267 µM] |
| CCCCCCCCCCCCCCCCOC[C@H](O)COP(=O)([O-])OCC[N+](C)(C)C | 3.83 |
| C=C1[C@@H](C)[C@H]2[C@H](Cc3ccccc3)NC(=O)[C@]23[C@H](OC(C)=O)/C=C/[C@](C)(O)C(=O)[C@@H](C)C/C=C/[C@H]3[C@@H]1O | 11.8 [at 98.5 µM] |
| CC1=C2C[C@@H]3[C@H](CC=C4C[C@H](O)CC[C@]43C)[C@H]2CC[C@@]12O[C@H]1C[C@@H](C)CN[C@@H]1[C@@H]2C | 14.9 [at 121.5 µM] |
| C/C1=C/C(=O)O[C@H]2C[C@H](CC[C@@H](C)/C=C\CC1)O[C@](O)([C@H]1CSC(=O)N1)C2 | 6.99 [at 126.4 µM] |
| O[C@@H]1[C@@H](O)[C@H](O)CN2CC[C@@H](O)[C@@H]12 | 5.17 [at 264.3 µM] |
| C[C@@]1(CO)[C@H]2CC[C@@H]3C[C@H]4C[C@@]3(CC[C@@]4(O)CO)[C@]2(C)CC[C@@H]1O | 13 [at 147.7 µM] |
| CCN1C[C@]2(COC)C(O)C[C@H](OC)[C@]34C1[C@H]([C@H](OC)[C@H]23)[C@]1(OC(C)=O)[C@H]2[C@@H](OC(=O)c3ccccc3)[C@@](O)(C[C@H]24)[C@@H](OC)[C@@H]1O (stereo not given in full) | 4.31 [at 77.4 µM] |
| O=C1CS[C@@H](c2ccccc2Cl)c2cc(Cl)ccc2N1 | 10.4 [at 154.2 µM] |
| N[C@H]1CCc2cc(O)c(O)cc2C1 | 4.25 [at 279 µM] |
